Hits are enriched below; roughly 4.7% of the tested compounds scored in any of these assays.
tim10-1 inh – growth inhibitors of tim10-1 mutant yeast, primary screen, luminescence, uHTS. S. cerevisiae tim10-1 ts strain growth, BacTiter-Glo, 24 h. inhibition, % at 20 µM. hit rate 2.2% among 330,000;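 active = inhibition of at least 40%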;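 note: mutant grown at 25 °C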
PfHsp90 set2 – growth inhibition of PfHsp90-expressing yeast, primary screen, antimalarial PfHsp90 inhibitor project, S. cerevisiae, BacTiter-Glo luminescence, single point, set 2 | BacTiter-Glo ATP, 48 h; yeast lacking PDR1 and PDR3 efflux regulators | inhibition, % at 9.4 µM | hit rate 0.32% among 310,000;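 active = every replicate shows inhibition above about 80%, whatever the replicate mean, limit read from the data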
tim23-1 inh – growth inhibitors of tim23-1 mutant yeast, primary screen, luminescence, uHTS | S. cerevisiae tim23-1 growth, BacTiter-Glo luminescence, 24 h | inhibition, % at 20 µM | hit rate 1.3% among 330,000 | AID 463212, 2010;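 active = growth inhibition of the mutant yeast at or above 50%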;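 note: temperature-sensitive mutant grown at 25 °C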
TIM10 inh – growth inhibitors of isogenic TIM10 control yeast, primary screen, counter-screen for tim10-1 yeast inhibitor project, luminescence, uHTS; hit rate 1.4% among 330,000; inhibition, % at 10 µM; AID 463195, 2010; S. cerevisiae TIM10 strain growth, BacTiter-Glo luminescence, 24 h;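 active = inhibition of 40% or more at the single tested concentration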;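 note: wild-type TIM10 isogenic control strain grown at permissive 25 °C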
SKKanGAS inh – S. pyogenes SKKanGAS growth inhibitors in kanamycin, primary screen, streptokinase expression inhibitor project, SKKanGAS strain, BacTiter-Glo luminescence; AID 1662, 2009; 6 h; hit rate 1.3% among 300,000; inhibition, % at 7.5 µM;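 active = mean replicate score, as percent of positive control median, at least 50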;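 note: strain carries kanamycin resistance gene driven by streptokinase promoter and grows in 40 µg/ml kanamycin; loss of luminescence reflects streptokinase promoter inhibition or plain growth inhibition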
EBI2 block – EBI2 receptor antagonists, beta-arrestin recruitment, primary screen, cell-based, luminescence, 7a,25-OHC stimulation, uHTS; G-protein coupled receptor 183 (Homo sapiens), P32249; inhibition, % at 5 µM; hit rate 0.81% among 360,000; 7a,25-OHC stimulated; in the data active = inhibition above about 38%;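 note: enzyme fragment complementation signal reports receptor beta-arrestin coupling in cells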
Target sequence (P32249 whole entry, looked up, the tested form may be a part): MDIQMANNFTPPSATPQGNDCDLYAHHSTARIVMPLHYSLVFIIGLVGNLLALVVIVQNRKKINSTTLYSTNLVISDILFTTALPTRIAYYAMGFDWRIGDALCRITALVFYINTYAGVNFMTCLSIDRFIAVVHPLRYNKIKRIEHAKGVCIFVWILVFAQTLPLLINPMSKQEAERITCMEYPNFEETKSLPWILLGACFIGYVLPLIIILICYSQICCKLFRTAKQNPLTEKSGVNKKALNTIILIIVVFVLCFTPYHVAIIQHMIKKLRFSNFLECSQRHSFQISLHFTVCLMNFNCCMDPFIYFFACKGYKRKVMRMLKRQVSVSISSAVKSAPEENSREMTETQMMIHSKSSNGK
A number is an active result.

What do the screens show for `O=S(=O)(Nc1nc2ccccc2nc1Cl)c1ccc2ccccc2c1`?
tim10-1 inh: inactive; PfHsp90 set2: inactive; tim23-1 inh: inactive; TIM10 inh: inactive; SKKanGAS inh: 51; EBI2 block: inactive

Results for Cc1nc(-c2ccccc2)cc(-c2ccccc2)n1 ?
tim10-1 inh: inactive; PfHsp90 set2: inactive; tim23-1 inh: inactive; TIM10 inh: inactive; SKKanGAS inh: inactive; EBI2 block: inactive

What do the screens show for `CC(C)OC(=O)c1c2nc3ccccc3nc2n2c1[nH]c(=O)c1ccccc12`?
tim10-1 inh: inactive; tim23-1 inh: inactive; TIM10 inh: inactive; SKKanGAS inh: 55

How did COCCN1Cc2cc3cc(C)ccc3nc2SC1=Nc1cccc(OC)c1 do in these assays?
tim10-1 inh: inactive; PfHsp90 set2: inactive; tim23-1 inh: inactive; TIM10 inh: inactive; SKKanGAS inh: inactive; EBI2 block: inactive

Results for C/C(=N\NC(=O)c1ccccc1N)c1ccc(NC(=O)Cc2ccccc2)cc1 ?
tim10-1 inh: inactive; PfHsp90 set2: inactive; tim23-1 inh: inactive; TIM10 inh: inactive; SKKanGAS inh: 67; EBI2 block: inactive

What do the screens show for `Cc1onc(-c2ccccc2)c1C(=O)NNC(=S)NC(=O)c1ccc(Cl)cc1Cl`?
tim10-1 inh: inactive; PfHsp90 set2: inactive; tim23-1 inh: inactive; TIM10 inh: inactive; SKKanGAS inh: 80; EBI2 block: inactive

How did Cc1c(Cl)cccc1NC(=O)Cc1ccc([N+](=O)[O-])cc1 do in these assays?
tim10-1 inh: inactive; PfHsp90 set2: inactive; tim23-1 inh: inactive; TIM10 inh: inactive; EBI2 block: inactive

What do the screens show for `CCCCNc1c(-c2ccc(SC3CCCCC3)cc2)nc2ccccn12`?
tim10-1 inh: inactive; PfHsp90 set2: inactive; tim23-1 inh: inactive; TIM10 inh: inactive; SKKanGAS inh: 71.0; EBI2 block: inactive

What do the screens show for `Cc1ccc(C)n1-c1sc2c(c1C#N)CCC(C)C2` (stereo not drawn)?
tim10-1 inh: inactive; PfHsp90 set2: inactive; tim23-1 inh: inactive; TIM10 inh: inactive; SKKanGAS inh: 62.2; EBI2 block: inactive

Results for Cc1cccc(CC(Cc2nc3ccccc3[nH]2)c2nc3ccccc3[nH]2)c1 (stereo not drawn) ?
tim10-1 inh: inactive; PfHsp90 set2: inactive; tim23-1 inh: inactive; TIM10 inh: inactive; SKKanGAS inh: 60.9; EBI2 block: inactive

How did CCCC(=O)NC(=S)Nc1cccc(NC(=O)c2ccc(Cl)cc2Cl)c1 do in these assays?
tim10-1 inh: inactive; PfHsp90 set2: inactive; tim23-1 inh: inactive; TIM10 inh: inactive; SKKanGAS inh: inactive; EBI2 block: inactive

What do the screens show for `O=S(=O)(c1ccc(-c2cn3ccccc3n2)cc1)N1CCOCC1`?
tim10-1 inh: inactive; PfHsp90 set2: inactive; tim23-1 inh: inactive; TIM10 inh: inactive; SKKanGAS inh: inactive; EBI2 block: inactive

What do the screens show for `COc1ccccc1Cc1c(-c2cccc(Cl)c2)nc2ccc(C)cn12`?
EBI2 block: inactive

Results for CCC1=NN2C(=N)/C(=C\c3cccn3-c3ccc(C)cc3C)C(=O)N=C2S1 ?
tim10-1 inh: inactive; PfHsp90 set2: 94.3; tim23-1 inh: inactive; TIM10 inh: inactive; SKKanGAS inh: inactive; EBI2 block: inactive

What do the screens show for `CC(=O)OCC=C1CCC2C3CC(C)C4=CC(=O)CCC4(C)C3C(O)CC12C` (stereo not drawn)?
PfHsp90 set2: inactive; EBI2 block: inactive

Results for Cc1cccc(C(=O)OCC(=O)Nc2nnc(-c3ccccc3)o2)c1O ?
tim10-1 inh: inactive; tim23-1 inh: inactive; TIM10 inh: inactive; SKKanGAS inh: 97.5; EBI2 block: inactive

Results for COc1cccc2sc(Nc3nc(-c4ccncc4)cs3)nc12 ?
tim10-1 inh: inactive; PfHsp90 set2: inactive; tim23-1 inh: inactive; TIM10 inh: inactive; SKKanGAS inh: inactive; EBI2 block: 73

What do the screens show for `Cc1ccccc1NS(=O)(=O)c1ccc2c(c1)CCC(=O)N2`?
EBI2 block: inactive

Results for Cc1nnc(SCC2=C(C(=O)O)N3C(=O)C(NC(=O)C(C)n4nc(C(F)(F)F)cc4C)C3SC2)s1 (stereo not drawn) ?
tim10-1 inh: inactive; PfHsp90 set2: inactive; tim23-1 inh: inactive; TIM10 inh: inactive; SKKanGAS inh: 102.6; EBI2 block: inactive

Results for CCOc1ccccc1NC(=O)COC(=O)COc1c(Cl)cc(Cl)c2ccc(C)nc12 ?
tim10-1 inh: inactive; PfHsp90 set2: inactive; tim23-1 inh: inactive; TIM10 inh: inactive; SKKanGAS inh: inactive; EBI2 block: inactive

What do the screens show for `O=S(=O)(Nc1cccc2ccccc12)c1ccccc1`?
tim10-1 inh: inactive; PfHsp90 set2: inactive; tim23-1 inh: inactive; TIM10 inh: inactive; SKKanGAS inh: inactive; EBI2 block: inactive

What do the screens show for `COc1cccc2sc(NN)nc12`?
tim10-1 inh: inactive; PfHsp90 set2: inactive; tim23-1 inh: inactive; TIM10 inh: inactive; SKKanGAS inh: inactive; EBI2 block: inactive

How did Oc1[nH]c2ccc(Br)cc2c1N=NC(=S)NCC1CCCO1 (stereo not drawn) do in these assays?
tim10-1 inh: inactive; PfHsp90 set2: inactive; tim23-1 inh: inactive; TIM10 inh: inactive; SKKanGAS inh: 81; EBI2 block: inactive

Results for CCC(=O)N1N=C(c2c(O)n(C)c(=O)n(C)c2=O)CC1c1ccccc1 (stereo not drawn) ?
tim10-1 inh: inactive; PfHsp90 set2: inactive; tim23-1 inh: inactive; TIM10 inh: inactive; SKKanGAS inh: 75.1; EBI2 block: inactive

What do the screens show for `O=c1n(Cc2ccccc2F)c2ccccc2n1Cc1ccccc1F`?
tim10-1 inh: inactive; PfHsp90 set2: inactive; tim23-1 inh: inactive; TIM10 inh: inactive; SKKanGAS inh: inconclusive; EBI2 block: inactive

Results for CCN(CC(=O)NC(C)(C)C)C(=O)COc1c(Cl)cc(Cl)c2ccc(C)nc12 ?
tim10-1 inh: inactive; PfHsp90 set2: inactive; tim23-1 inh: inactive; TIM10 inh: inactive; SKKanGAS inh: 86.8; EBI2 block: inactive

How did CO[C@H]1/C=C/O[C@@]2(C)Oc3c(C)c(O)c4c(O)c(c(C=NN5CCN(C)CC5)c(O)c4c3C2=O)NC(=O)/C(C)=C\C=C\[C@H](C)[C@H](O)[C@@H](C)[C@@H](O)[C@@H](C)[C@H](OC(C)=O)[C@@H]1C do in these assays?
tim10-1 inh: inactive; PfHsp90 set2: inactive; tim23-1 inh: inactive; TIM10 inh: inactive; EBI2 block: inactive

Results for CCOc1ccccc1C(=O)NC(C(=O)OCC(=O)Nc1nnc(-c2ccccc2)o1)C(C)C (stereo not drawn) ?
tim10-1 inh: inactive; PfHsp90 set2: inactive; tim23-1 inh: inactive; TIM10 inh: inactive; SKKanGAS inh: 60.3; EBI2 block: inactive

How did Cc1cccc(CN2CCCC(C(=O)c3ccc4c5c(cccc35)CC4)C2)n1 (stereo not drawn) do in these assays?
tim10-1 inh: inactive; PfHsp90 set2: inactive; tim23-1 inh: inactive; TIM10 inh: inactive; SKKanGAS inh: 65; EBI2 block: inactive

How did Cc1ccc(CSCC(=O)N(C)CC(=O)Nc2ccccc2C(F)(F)F)cc1 do in these assays?
tim10-1 inh: inactive; PfHsp90 set2: inactive; tim23-1 inh: inactive; TIM10 inh: inactive; SKKanGAS inh: inactive; EBI2 block: inactive

How did Cc1ccc2nc(SCC(=O)N(CC(C)C)c3c(N)n(Cc4ccccc4)c(=O)[nH]c3=O)[nH]c2c1 do in these assays?
tim10-1 inh: inactive; PfHsp90 set2: inactive; tim23-1 inh: inactive; TIM10 inh: inactive; SKKanGAS inh: inactive; EBI2 block: inactive

How did CC(C)C(NC(=O)C(c1ccccc1)c1ccccc1)c1nc2ccccc2[nH]1 (stereo not drawn) do in these assays?
tim10-1 inh: inactive; PfHsp90 set2: inactive; tim23-1 inh: inactive; TIM10 inh: inactive; SKKanGAS inh: 79; EBI2 block: inactive

High-throughput results from PubChem.
